Screening results (PubChem BioAssay)
The list is not random: actives were taken first. Their share in the collection is about 0.41%.
TRPV1 agonist: HTS Assay for Compounds that Act as Agonists of the Vanilloid Receptor 1; Transient receptor potential cation channel subfamily V member 1 (Homo sapiens), Q8NER1; TRPV1-expressing cells, Fluo-8 calcium influx, agonist mode; activation, % at 8.33 µM; 320,000 compounds, 0.19% hits; in the data active = activation above about 80%; inconclusive = between about 30% and that limit
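Cells expressing TRPV1 were dye-loaded with Fluo-8 and read kinetically: 10 s baseline, 3 min after compound (agonist portion), then 2 min after EC20 capsaicin (allosteric enhancer portion). Calcium-bound dye fluorescence at 480/520 nm.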
TRPML1 blocker: qHTS for Inhibitors of the Human Mucolipin Transient Receptor Potential 1 (TRPML1) | Mucolipin-1 (Homo sapiens), Q9GZU1 | TRPML1-inducible cells, Ca2+ dye fluorescence, FDSS; stronger effect = lower value; inhibition of EC80 agonist-evoked calcium signal | activity change, negative = inhibition, % (test concentration not listed) | 390,000 compounds, 0.02% hits | AID 624415, 2012; in the data active = activity change below about -50%; inconclusive = between about -30% and that limit;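 also: stimulus is agonist 54-4 at its EC80 concentration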
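Tet-induced TRPML1-DL cells loaded with Ca8 no-wash calcium dye were read kinetically on FDSS. Compound addition was followed by EC80 agonist 54-4 (4 uM final); inhibition was read over 110 s.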
TRPV1 potentiator: HTS Assay for Compounds that Act as Potentiators of the Vanilloid Receptor 1; Transient receptor potential cation channel subfamily V member 1 (Homo sapiens), Q8NER1; TRPV1-expressing cells, Fluo-8 calcium influx, capsaicin EC20 potentiation; potentiation, % at 8.33 µM; 320,000 compounds, 0.02% hits; in the data active = potentiation above about 80%; inconclusive = between about 30% and that limit
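Fluo-8 calcium influx in TRPV1-expressing cells, kinetic read (ex 480/em 520 nm). Compound added and read 3 min for agonist activity, followed by capsaicin at EC20 final and 2 min further read for enhancement.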
TRPML1 ag: qHTS for Agonists of the Human Mucolipin Transient Receptor Potential 1 (TRPML1); Mucolipin-1 (Homo sapiens), Q9GZU1; TRPML1-expressing cells, Ca2+ dye fluorescence, FDSS; activation, % (test concentration not listed); 410,000 compounds, 0.12% hits; in the data active = activation above about 50%; inconclusive = mostly about 30% to 49%
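Tetracycline-induced TRPML1-DL cells are seeded and incubated overnight before loading with a no-wash Ca2+ dye and quencher. Agonist activity is taken from the 110 s fluorescence read following compound pin-transfer on an FDSS, before EC80 54-4 challenge.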
LDHA block: qHTS assay for inhibitors of human lactate dehydrogenase | purified LDHA, NADH/diaphorase-resazurin fluorescence; stronger effect = lower value | 480,000 compounds, 0.15% hits | AID 1347041, 2019 | L-lactate dehydrogenase A chain (Homo sapiens), P00338 | activity change, % (values are at about 110 or 230 µM); in the data active = activity change below about -30%; inconclusive = mostly about -25% to -30%
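Remaining NADH was detected by diaphorase (0.133 mg/mL) converting 37 µM resazurin to fluorescent resorufin, read at 0 and 20 minutes. The preceding 5-minute room-temperature reaction used 2 nM LDHA, 0.2 mM sodium pyruvate and 0.06 mM NADH at pH 7.4.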
Of the large screens only hits and unclear results are named; the others gave an inactive call.

CC(C)(C)S(=O)(=O)c1cnc(-c2ccc(Cl)cc2)nc1N	TRPML1 ag 74.2 (no result: TRPV1 agonist, TRPV1 potentiator)
CN(C)CCCNCC(=O)Nc1ccccc1N1CCOCC1	LDHA block -32.4
O=C(NCc1ccccc1Cl)C1CCCN(c2ncnc3c2nc2n3CCCCC2)C1 (stereo not drawn)	TRPV1 agonist 80.7
COc1ccccc1N1CCN(CC(=O)N2CCCC2)CC1	LDHA block -37.2
CCOc1ccccc1NC(=O)C(=O)c1c[nH]c2ccccc12	none (no result: TRPV1 agonist, TRPML1 blocker, TRPV1 potentiator, TRPML1 ag)
Cc1ccccc1-n1cnnc1SCC(=O)Nc1ccc(S(=O)(=O)N2CCCCCC2)cc1	none (no result: TRPV1 agonist, TRPML1 blocker, TRPV1 potentiator, TRPML1 ag)
COc1ccc(-c2c(-c3cc(OC)cc(OC)c3)n(C)c3ccc(Br)cc23)cc1	none
CC(C)c1ccc(NC(=O)c2cccc(Br)c2)cc1	TRPV1 agonist 93.4
COc1ccc(-c2cc(C(F)F)n3ncc(C(=O)Nc4cc(C)on4)c3n2)cc1	TRPV1 agonist 84.7
Cc1cccc(N2CCN(C(=O)COCc3cc(-c4ccc(F)cc4)on3)CC2)c1C	none (no result: TRPV1 agonist, TRPML1 blocker, TRPV1 potentiator, TRPML1 ag)
O=C1OC2(c3ccccc31)c1cc(I)c(O)c(I)c1Oc1c2cc(I)c(O)c1I	TRPV1 agonist 88.1 (no result: TRPML1 blocker, TRPML1 ag, LDHA block)
CC(C(=O)N1CCNC1=O)N(C)Cc1ccc(Cl)cc1Cl (stereo not drawn)	none (no result: TRPV1 agonist, TRPML1 blocker, TRPV1 potentiator, TRPML1 ag)
COc1ccc(N=Nc2nc3ccc(Br)cc3n2C)cc1	TRPML1 ag 53.6
CC(C)(C)OC(=O)CNC(=O)c1[nH]cnc1C(=O)N[C@@H](Cc1ccccc1)C(=O)OC(C)(C)C	TRPV1 agonist 82.0
COc1ccc(NC(=O)N(C)C[C@@H]2Oc3cc(Br)ccc3S(=O)(=O)N([C@H](C)CO)C[C@H]2C)cc1	LDHA block -35.2 (no result: TRPV1 agonist, TRPV1 potentiator)
Cc1cccc(C(=O)NNC(=O)c2cc3cc4ccccc4nc3s2)c1	none
Clc1ccc(CNCc2ccccc2Cn2cncn2)c(Cl)c1	none (no result: TRPV1 agonist, TRPML1 blocker, TRPV1 potentiator, TRPML1 ag)
CN(C)C(=O)c1c(NC(=O)c2ccco2)sc2c1CCCCC2	none
O=C(Cc1ccccc1)Nc1ccccc1N1CCOCC1	none
CCOc1ccccc1Oc1coc2cc(OC(=O)c3ccc4c(c3)OCO4)ccc2c1=O	LDHA block -31.3 (no result: TRPV1 agonist, TRPML1 blocker, TRPV1 potentiator, TRPML1 ag)
Cc1ccc(-c2c(C(=O)N/N=C/c3ccoc3)nnn2-c2nonc2N)cc1	TRPV1 agonist 87.5
N#C/C(=C/c1ccc(-c2ccc(S(N)(=O)=O)cc2)o1)c1nc2ccccc2s1	TRPML1 ag 64.5
O=C(Nc1cc(F)cc(F)c1)C1CCCCC1	none (no result: TRPV1 agonist, TRPML1 blocker, TRPV1 potentiator, TRPML1 ag)
Cc1cc(C)cc(Nc2ncnc3nc[nH]c23)c1	TRPV1 agonist inconclusive
O=C1OC(c2ccccc2)(c2ccc(O)cc2)c2ccccc21 (stereo not drawn)	none (no result: TRPV1 agonist, TRPV1 potentiator)
NS(=O)(=O)c1ccc(Nc2c([N+](=O)[O-])cncc2[N+](=O)[O-])cc1	LDHA block -33.5
CN1CCN(C(=O)c2c(NC(=O)c3ccco3)sc3c2CCC(C(C)(C)C)C3)CC1 (stereo not drawn)	none
